Source: PubChem (National Center for Advancing Translational Sciences (NCATS))
An excerpt weighted towards active compounds, which were near 12% of everything screened.
AmpC no deterg: blocks E. coli AmpC beta-lactamase in detergent-free assay; AmpC nitrocefin hydrolysis, absorbance 480 nm, 0.0001% Triton; 330,000 tested, 0.52% active; Potency, µM (series often up to 57.1 µM), without a hit: at the highest dose activity change, negative = inhibition, most hits filed as inhibitors; P00811;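 also: plate controls were no compound for no effect and no enzyme for full effect; nearly all actives have a fitted effect of over 20% in size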
Target sequence (P00811 whole entry, looked up): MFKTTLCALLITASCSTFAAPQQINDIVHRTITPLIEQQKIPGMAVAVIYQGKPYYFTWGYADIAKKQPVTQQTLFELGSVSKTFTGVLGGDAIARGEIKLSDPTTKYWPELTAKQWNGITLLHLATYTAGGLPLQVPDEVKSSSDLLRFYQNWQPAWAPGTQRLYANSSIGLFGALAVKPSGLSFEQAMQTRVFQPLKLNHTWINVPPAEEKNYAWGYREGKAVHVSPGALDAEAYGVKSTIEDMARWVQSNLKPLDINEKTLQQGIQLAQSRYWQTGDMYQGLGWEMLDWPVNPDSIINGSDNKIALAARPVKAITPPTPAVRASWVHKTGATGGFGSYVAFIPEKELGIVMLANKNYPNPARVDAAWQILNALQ
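20 mM phosphate pH 7.0 + 0.01% (detergent screen) or 0.0001% Triton X-100; 5.3 nM AmpC reagent; cpd preinc 15 min RT; nitrocefin (800 uM stock) to start; A480 q20 s × 4 min; Activity was normalised to no-enzyme and no-compound control wells.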
Sm TGR block: inhibitors of Schistosoma mansoni thioredoxin glutathione reductase; Q962Y6; purified TGR, DTNB reduction, TNB absorbance 405 nm; Potency, µM (doses to about 114 µM), inactives show at the highest dose activity change, negative = inhibition, hits mostly inhibitors; 360,000 tested, 3% active; also: % is scaled to controls: 0 for no effect and ±100 for the full control effect; nearly all actives have a fitted effect of over 60% in size
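First, TGR (20 nM dispensed) and NADPH were mixed with compound. Second, a 15 min room-temperature incubation followed. Third, further NADPH and then DTNB were added to start the reaction. Finally, TNB absorbance was monitored kinetically.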
SARS PLpro yeast: SARS-CoV PLP inhibition in yeast; AID 485353; S. cerevisiae expressing SARS-CoV PLpro, growth rescue; Potency, µM (series often up to 32.9 µM), for inactives: at the top dose activity, positive = growth rescue, usual class: activators; 330,000 tested, 0.19% active; calls by dose curve; also: 0% is about no effect; nearly all actives have a fitted effect of over 55% in size
Pf growth 96h: P. falciparum growth inhibition at 96 hours | P. falciparum luciferase reporter growth, 96 h | Potency, µM (titrated, usually from 28.7 µM), inactives show top-dose activity change, negative = inhibition, most hits filed as inhibitors | 320,000 tested, 6.9% active; also: % is scaled to controls: 0 for no effect and ±100 for the full control effect
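Infected RBCs, 2% Hct / 0.05% parasitemia final; luciferase-reporter P. falciparum; cpd 96 h, 37 C, 5% CO2; luciferase detection reagent; luminescence.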
Pf growth 48h: inhibits P. falciparum growth in the first generation, 48 h | P. falciparum luciferase growth in erythrocytes, 48 h | Potency, µM (series often up to 28.7 µM), inactives show top-dose activity change, negative = inhibition, hits mostly inhibitors | 310,000 tested, 5.9% active | AID 504832; also: % is scaled to controls: 0 for no effect and ±100 for the full control effect
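Compounds are pin-transferred into medium, infected erythrocytes (2% hematocrit, 0.1% parasitemia final) are added, and plates sit one parasite generation at 37 C in 5% CO2. Detection reagent is then added and luminescence measured.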
AmpC inh detg: blocks E. coli AmpC beta-lactamase in detergent assay; 370,000 tested, 0.041% active; AmpC hydrolysis of nitrocefin, absorbance 480 nm, 0.01% Triton; AID 485294; Potency, µM (doses to about 114 µM), inactives show at the highest dose activity change, negative = inhibition, actives largely listed as inhibitors;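 also: 0% = no-compound wells and -100% = no-enzyme wells; nearly all actives have a fitted effect of over 25% in size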
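20 mM phosphate pH 7.0 + 0.01% (detergent screen) or 0.0001% Triton X-100; 5.3 nM AmpC reagent; cpd preinc 15 min RT; nitrocefin (800 uM stock) to start; A480 q20 s × 4 min; Activity was normalised to no-enzyme and no-compound control wells.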
The depositor's hits bear a star; ? = inconclusive; · = no result shown; [ ] = another dose, or the depositor's remark. Unless noted, calls follow the shape of the dose curve; as a rule, active = well fitted curve in the direction sought with a large enough effect; inconclusive = small, poorly fitted or top-dose-only effect, or another doubt; inactive = no such curve, though single readings can be large; an effect the other way counts as inactive or inconclusive. Potency is read from the fitted curve at half-maximal effect.

SMILES	AmpC no deterg	Sm TGR block	SARS PLpro yeast	Pf growth 96h	Pf growth 48h	AmpC inh detg
CCN1C(=NCCc2c[nH]c3ccccc23)N[C@@H](c2ccccc2)[C@H](C(=O)OC)[C@H]1C	-43%	45µM*	0%	-1%	?	?
Cc1cccc(Cn2c(=O)n(Cc3ccccc3)c(=O)c3sc4ccccc4c32)c1	·	6%	·	·	·	9%
O=[N+]([O-])c1ccc(OCC(O)CN(CCO)CCO)cc1 (stereo not given)	-4%[2.29 µM]	-4%	17%	46%	37%	-5%
CN(C)S(=O)(=O)c1ccc(C(=O)NCC(c2cccs2)N2CCOCC2)cc1 (stereo not given)	-6%	56µM*	15%	?	?	-18%
COCCCNc1nc2c(-c3ccc(Cl)cc3)nnn2c2ccccc12	-12%	0%	-19%	12µM*	-1%	?
CCN(CC)c1ccc(C=Nc2ccccc2C)c(O)c1	-16%	3%	0%	-6%	-7%	-13%
O=C(CCC1CCCCC1)NCCN1C2=NC[C@H](Cc3ccc(O)cc3)N2C[C@H]1Cc1ccc(O)cc1	-15%	35µM*	0%	?	?	-10%
Cc1c(C)c2ccc(O)c(CN3CCCC3)c2oc1=O	0%	0%	1%	?	?	4%
Cc1ccc(CCNC(=O)C2CCCN(S(=O)(=O)c3c(C)nn(C)c3C)C2)cc1 (stereo not given)	42%	-28%	-3%	-15%	·	?
CCCOc1ccc(N2C(=O)CC(NCc3cccnc3)C2=O)cc1 (stereo not given)	-2%	0%	-5%	-1%	0%	-3%
Cc1cccc(CNS(=O)(=O)c2ccc3[nH]c(=O)ccc3c2)c1	·	4%	·	·	·	4%
NC1=NC(=O)/C(=C\c2ccc(-c3ccc(Cl)cc3)o2)S1	-54%	-24%	1%	5%	-9%	-13%
CCOC(=O)Nc1ccc2c(c1)N(C(=O)CN1CCN(CCO)CC1)c1ccccc1CC2	36%	-14%	15%	12µM*	?	-14%
O=C(Nc1ccccc1C(F)(F)F)N1CCC(N2CCCCC2)CC1	4%	-5%	0%	5%	34%	-11%
COc1ccccc1N(C)S(=O)(=O)c1ccc(C(=O)N(C)Cc2ccc(OC(F)F)cc2)cc1	29%	-8%	5%	?	12µM*	-15%
O=C(CC1C(=O)NCCN1C(=S)Nc1ccccc1)Nc1ccc2c(c1)OCCO2 (stereo not given)	-4%	-7%	-2%	1%	2%	-11%
CCOC(=O)C1(CC2CCCCO2)CCN(C(=O)Nc2ccccc2)CC1 (stereo not given)	1%	5%	0%	-3%	?	-1%
CC(C1CC1)N(Cc1ccccc1)C(=S)Nc1ccccc1Cl (stereo not given)	-60%	3%	9%	12µM*	?	4%
CCOC(=O)c1ccc(NC(=S)N(CCCN2CCN(CC)CC2)Cc2cccs2)cc1	254%	3%	1%	-3%	8.3µM*	-3%
COc1ccc2c(Sc3ccccc3)c(C(=O)NCCN(C)C)[nH]c2c1	·	40µM*	·	·	·	30%
CC(C)Nc1nc(NC(C)C)nc(N(C#N)CCOc2ccc(Cl)cc2Cl)n1	-20%	-23%	-14%	?	10µM*	9%
CCOC(=O)c1c(NC(C)=O)c2c3c(sc2n1Cc1nc(-c2ccccc2OCC)oc1C)CCCC3	·	16%	·	·	·	17%
COc1cc(C=O)ccc1OCC(=O)Nc1ccc2c(c1)OCO2	-5%	4%	5%	?	9%	0%
CCCCNC(=O)CSc1nnc(-c2cccc(S(=O)(=O)N3CCOCC3)c2)o1	-5%	-2%	-9%	?	13µM*	-23%
O=C(Cc1coc2ccc3ccccc3c12)N1CCc2ccccc21	-34%	11%	-2%	8.3µM*	-13%	?
SMILES	AmpC no deterg	Sm TGR block	SARS PLpro yeast	Pf growth 96h	Pf growth 48h	AmpC inh detg
Cc1cccc(N(C(=O)CCC(=O)Nc2nccs2)C(C(=O)NC(C)(C)C)c2ccc(O)cc2)c1 (stereo not given)	-8%	·	1%	16%	?	6%
COc1ccc(N2CCN(C(=O)CN(c3cccc(OC)c3)S(=O)(=O)c3ccccc3)CC2)cc1	132%	0%	?	?	13µM*	6%
Cc1cc(NC(=O)CC2CCCC2)n(-c2nc3ccccc3[nH]2)n1	-22%	22µM*	-2%	5.9µM*	?	-9%
Clc1ccc(OCc2nc(-c3ccccn3)n[nH]2)cc1	-9%	3%	-7%	·	-2%	-3%
COc1cc(OC)c2ccc(=O)oc2c1C(CCN1CCCCC1)c1ccc(N(C)C)cc1 (stereo not given)	45%	-22%	0%	?	?	3%
CCOC(=O)C1CCCN(S(=O)(=O)c2ccc3c4c(cccc24)C(=O)N3CC)C1 (stereo not given)	121%	3%	-4%	?	10µM*	5%
COCc1cc(C)nc2sc(C(=O)Nc3cc(C)ccc3F)c(N)c12	·	-4%	·	·	·	20%
Nc1c2c(nc3ccc(Br)cc13)N(c1ccccc1)CC2	-39%	?	?	?	·	0%
Nc1nonc1C(=O)N/N=C/c1cccc([N+](=O)[O-])c1	-11%	1%	2%	21%	-9%	?
O=C(c1cc2ccccc2cc1O)N1CCN(c2ccc([N+](=O)[O-])cc2)CC1	?	1%	-2%	?	6.6µM*	?
CCC1CCCCN1C(=O)Cn1c(=O)n(CCCCCC(=O)NCc2ccccc2Cl)c(=O)c2sccc21 (stereo not given)	·	-7%	·	·	·	22%
NS(=O)(=O)c1ccc(CCNC(=O)C2CCCN(S(=O)(=O)c3cccnc3)C2)cc1 (stereo not given)	-14%	-29%	-4%	7.4µM*	·	-7%
N#C/C(=C(/O)c1ccco1)c1nc2ccccc2s1	-18%	5%	-6%	70%	74%	3%
CN(C)C(/C=C/Nc1ccc(O)cc1)=C(C#N)C#N	-20%	-13%	2%	9.3µM*	?	?
Oc1ccccc1/C=N/Nc1nc2ccccc2o1	-40%	-1%	-1%	2.1µM*	2.6µM*	-2%
COc1ccc(N2C(=O)C3CCCN3C2c2cccc(F)c2)cc1Cl (stereo not given)	10%	0%	2%	40%	11%	-6%
